Assay results from PubChem BioAssay (NCATS).
Inconclusive results are not listed. A number with no mark means an inactive call. Active and inactive are the calls of the source. Calls follow the shape of the dose curve; as a rule, active = well fitted cell-killing curve with a large enough effect; inconclusive = small, poorly fitted or top-dose-only effect, or effect the other way; inactive = no such curve, though single readings can be large or run the other way.

Experiments:
[1] = Viability qHTS for spleen associated tyrosine kinase inhibitor (SYKi) naive MV4-11 cells (AID 1963823); conditions: MV4-11 AML viability, CellTiter-Glo luminescence, 72 h; series mostly up to 45 µM; also: nearly all actives have a fitted effect of over 40% in size
Method in brief: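 Compounds were dispensed acoustically onto plates, MV4-11 cells (SYKi-naive) added at 500 per well, and plates incubated 72 hr at 37 C. CellTiter-Glo was added and luminescence measured after 10 min.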

[2] = Viability qHTS for spleen associated tyrosine kinase inhibitor (SYKi) drug resistant MV4-11 cells (AID 1963824); conditions: SYKi-resistant MV4-11 viability, CellTiter-Glo, 72 h; series mostly up to 45 µM; also: nearly all actives have a fitted effect of over 35% in size
Method in brief: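 CellTiter-Glo luminescence, read 10 min after reagent addition, reports viability after a 72 hr compound exposure. Cells are an MV4-11 line made resistant to SYK inhibition, seeded at 500 per well onto compound-containing plates.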
Potency is read from the fitted curve at half-maximal effect.

SMILES | Potency [1] | Potency [2] | viability (% of control) [1] | viability, % of control [2]
N#C/C(=C1\Nc2ccccc2S1)c1ccnc(NCCc2cccnc2)n1 | 2310 nM (active) | 2310 nM (active) |  | 
Cc1cn([C@H]2C[C@H](O)[C@@H](CO)O2)c(=O)nc1N | inactive | inactive |  | 
CC1(C)CC[C@@]2(C(=O)O[C@@H]3O[C@H](CO)[C@@H](O)[C@H](O)[C@H]3O)C(C1)C1=CCC3[C@@]4(C)CC[C@@H](O[C@@H]5O[C@H](C(=O)O)[C@@H](O[C@@H]6OC[C@@H](O)[C@H](O)[C@H]6O)[C@H](O[C@@H]6OC[C@](O)(CO)[C@H]6O)[C@H]5O)C(C)(C)C4CC[C@@]3(C)[C@]1(C)C[C@H]2O (stereo partly specified) |  |  | 11.6% [at 9.25 µM] | 12% [at 9.25 µM]
C/C=C(/C)C(=O)O[C@H]1C=C(CO)C(=O)[C@H](OC(=O)/C(C)=C/CO)[C@H]1C(C)C | 2020 nM (active) | 1610 nM (active) |  | 
COc1cc2ncc(-c3ccccc3)nc2cc1OC | 3660 nM (active) | 4610 nM (active) |  | 
CC12CCC(C(OC3OC(COC4OCC(O)(CO)C4O)C(O)C(O)C3O)C1)C(C)(C)O2 (stereo unspecified) | inactive | inactive |  | 
O=C(Nc1ccccc1-c1cn2c(CN3CCNCC3)csc2n1)c1ccc2ccccc2n1 | 10300 nM (active) | 20600 nM (active) |  | 
CCOC(=O)CCC(=O)O[C@H]1[C@H](O[C@@H]2[C@@H](C)[C@H](O[C@H]3C[C@@](C)(OC)[C@@H](O)[C@H](C)O3)[C@@H](C)C(=O)O[C@H](CC)[C@@](C)(O)[C@H](O)[C@@H](C)C(=O)[C@H](C)CC2(C)O)O[C@H](C)C[C@@H]1N(C)C (stereo partly specified) | inactive | inactive |  | 
